Where a name gives a salt, the structure may show the parent alone.
system: A431; assay: whole-cell filipin (free cholesterol) integrated intensity, Z-score; higher = more cholesterol staining; conditions: compound concentration in added solution (µM; 5 µl added to 20 µl cells): 10; 18 h
In short: (§1)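 Four 20× images per well were taken of HeLa MZ or A431 cells that had been seeded at 3,500 per well in 20 µl onto 5 µl of 10 µM compound solution in duplicate 384-well imaging plates. Before imaging, cells were incubated 18 h, fixed in 4% PFA and stained with 6C4 anti-LBPA antibody, filipin, propidium iodide and CellTracker green. Values are Z-scores normalised in AcuityXpress from MetaXpress-derived per-cell integrated LBPA or filipin intensity, either whole-cell or within LBPA endosomes.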

Structure (SMILES) | whole-cell filipin (z-score)
C1CCc2nnnn2CC1 [Pentylenetetrazole] | -0.85
Clc1ccc(C(OCCN2CCCCC2)c2ccccc2)cc1 (configuration not stated) [Cloperastine hydrochloride] | 1.35
CN1[C@@H]2C[C@@H](OC(=O)[C@H](CO)c3ccccc3)C[C@H]1[C@@H]1O[C@@H]12 [Scopolamine hydrochloride] | -0.247
CC(Cc1ccc(O)cc1)NCC(O)c1cc(O)cc(O)c1 (configuration not stated) [Fenoterol hydrobromide] | -0.429
COc1ccc2c(c1)[C@]13CCCC[C@@H]1[C@H](C2)N(C)CC3 [Dextromethorphan hydrobromide monohydrate] | -0.0383
CN1[C@@H]2CC[C@H]1C[C@@H](OC(=O)C(CO)c1ccccc1)C2 (some centres not stated) [Atropine sulfate monohydrate] | -0.533
CC(=O)O[C@H]1CC[C@@]2(C)C(=CC[C@@H]3[C@@H]2CC[C@]2(C)C(=O)CC[C@@H]32)C1 [Dehydroisoandosterone 3-acetate] | 0.0526
O=c1[nH]oc2c1CCNC2 [THIP Hydrochloride] | -0.151
O=C(CCCN1CCC(n2c(=O)[nH]c3ccccc32)CC1)c1ccc(F)cc1 [Benperidol] | 2.2
CC1OC(OC2/C=C/C=C/C=C/C=C/CC/C=C/C=C/[C@H](C)[C@@H](O)[C@@H](C)[C@H](C)OC(=O)CC(O)CC(O)CC(O)CCC(O)C(O)C[C@]3(O)CC(O)C(C(=O)O)C(C2)O3)C(O)C(N)C1O (some centres not stated) [Nystatine] | 0.146
CCNC1(c2cccs2)CCCCC1=O (configuration not stated) [Tiletamine hydrochloride] | -0.0108
C=C(C)[C@@H]1[C@H]2OC(=O)[C@@H]1[C@]1(O)C[C@H]3O[C@]34C(=O)O[C@H]2[C@]14C [Picrotoxinin] | -0.718
CC(C)C[C@H]1C(=O)N2CCC[C@H]2[C@]2(O)O[C@](NC(=O)[C@@H]3C=C4c5cccc6[nH]c(Br)c(c56)C[C@H]4N(C)C3)(C(C)C)C(=O)N12 [Bromocryptine mesylate] | 1.54
CCC1(C)CC(=O)NC(=O)C1 [Bemegride] | -0.832
C[C@]12CC[C@H](O)C[C@@H]1CC[C@@H]1[C@@H]2CC[C@]2(C)C(=O)CC[C@@H]12 [Epiandrosterone] | 2.3
N[C@@H]1C[C@H]1c1ccccc1 [Tranylcypromine hydrochloride] | -0.309
CCCCCC[C@H]1C(=O)O[C@H](C)[C@H](NC(=O)c2cccc(NC=O)c2O)C(=O)O[C@@H](C)[C@@H]1OC(=O)CC(C)C [Antimycin A] | -0.217
CC(C)CC(N(C)C)C1(c2ccc(Cl)cc2)CCC1 (configuration not stated) [Sibutramine HCl] | -0.397
CCC(C)C1O[C@]2(C=C[C@@H]1C)C[C@@H]1CC(C/C=C(\C)[C@@H](OC3C[C@H](OC)[C@@H](OC4C[C@H](OC)[C@@H](O)[C@H](C)O4)[C@H](C)O3)[C@@H](C)/C=C/C=C3\COC4[C@H](O)C(C)=CC(C(=O)O1)[C@]34O)O2 (some centres not stated) [Avermectin B1a] | -0.0649
CCCC(C)(COC(N)=O)COC(=O)NC(C)C (configuration not stated) [Carisoprodol] | -0.863
CO[C@]12C[C@@H](COC(=O)c3cncc(Br)c3)CN(C)[C@@H]1Cc1cn(C)c3cccc2c13 [Nicergoline] | 3.37
NC(=O)C[S+]([O-])C(c1ccccc1)c1ccccc1 (configuration not stated) [Modafinil] | -0.743

system: HeLa MZ; assay: as above; conditions: compound concentration in added solution (µM; 5 µl added to 20 µl cells): 10; 18 h
In short: as §1

Structure (SMILES) | whole-cell filipin (z-score)
C[N+]1(C)[C@@H]2CC[C@H]1C[C@@H](OC(=O)C(CO)c1ccccc1)C2 (some centres not stated) [Methylatropine nitrate] | 0.542
COc1ccc(C(=O)N2CCCC2=O)cc1 [Aniracetam] | -0.402
CC(C)c1c(CN(C)C(C)Cc2ccccc2)n(C)n(-c2ccccc2)c1=O (configuration not stated) [Famprofazone] | -0.336
CC(=O)OCC1=C(C(=O)O)N2C(=O)[C@@H](N)[C@H]2SC1 [Cephalosporanic acid, 7-amino] | -0.877
O=P1(N(CCCl)CCCl)NCCCO1 (configuration not stated) [Cyclophosphamide] | 0.209
C#CCN(C)[C@H](C)Cc1ccccc1 [Selegiline hydrochloride] | -0.332
CC(=O)[C@H]1CC[C@H]2[C@@H]3CC[C@H]4C[C@H](O)CC[C@]4(C)[C@H]3C(=O)C[C@]12C [Alfaxalone] | -0.273
Cc1cc(C(C#N)c2ccc(Cl)cc2)c(Cl)cc1NC(=O)c1cc(I)cc(I)c1O (configuration not stated) [Closantel] | -0.632
C[C@]12C[C@H]3S[C@H]3C[C@@H]1CC[C@@H]1[C@@H]2CC[C@]2(C)[C@@H](O)CC[C@@H]12 [Epitiostanol] | 0.761
C=CCC1(CC(C)C)C(=O)NC(=O)NC1=O [Butalbital] | -0.648
O=C([O-])c1ccccc1-c1c2cc(Br)c(=O)cc-2oc2[c]([Hg+])c([O-])c(Br)cc12.[Na+].[Na+].[OH-] [Merbromin] | -0.654
C#C[C@]1(O)CC[C@H]2[C@@H]3CCC4=CC(=O)CCC4=C3C=C[C@@]21CC [Gestrinone] | 0.634
CNC(C)(C)Cc1ccccc1 [Mephentermine hemisulfate] | -0.125
C1CCc2nnnn2CC1 [Pentylenetetrazole] | -0.876
Clc1ccc(C(OCCN2CCCCC2)c2ccccc2)cc1 (configuration not stated) [Cloperastine hydrochloride] | -0.495
CN1[C@@H]2C[C@@H](OC(=O)[C@H](CO)c3ccccc3)C[C@H]1[C@@H]1O[C@@H]12 [Scopolamine hydrochloride] | 0.118
CC(Cc1ccc(O)cc1)NCC(O)c1cc(O)cc(O)c1 (configuration not stated) [Fenoterol hydrobromide] | -0.631
COc1ccc2c(c1)[C@]13CCCC[C@@H]1[C@H](C2)N(C)CC3 [Dextromethorphan hydrobromide monohydrate] | 0.286

Structure (SMILES) | whole-cell filipin (z-score)
CN1[C@@H]2CC[C@H]1C[C@@H](OC(=O)C(CO)c1ccccc1)C2 (some centres not stated) [Atropine sulfate monohydrate] | -0.945
CC(=O)O[C@H]1CC[C@@]2(C)C(=CC[C@@H]3[C@@H]2CC[C@]2(C)C(=O)CC[C@@H]32)C1 [Dehydroisoandosterone 3-acetate] | 0.0333
O=c1[nH]oc2c1CCNC2 [THIP Hydrochloride] | -1.07
O=C(CCCN1CCC(n2c(=O)[nH]c3ccccc32)CC1)c1ccc(F)cc1 [Benperidol] | 1.83
CC1OC(OC2/C=C/C=C/C=C/C=C/CC/C=C/C=C/[C@H](C)[C@@H](O)[C@@H](C)[C@H](C)OC(=O)CC(O)CC(O)CC(O)CCC(O)C(O)C[C@]3(O)CC(O)C(C(=O)O)C(C2)O3)C(O)C(N)C1O (some centres not stated) [Nystatine] | 0.0497
CCNC1(c2cccs2)CCCCC1=O (configuration not stated) [Tiletamine hydrochloride] | -0.435
C=C(C)[C@@H]1[C@H]2OC(=O)[C@@H]1[C@]1(O)C[C@H]3O[C@]34C(=O)O[C@H]2[C@]14C [Picrotoxinin] | -0.469
CC(C)C[C@H]1C(=O)N2CCC[C@H]2[C@]2(O)O[C@](NC(=O)[C@@H]3C=C4c5cccc6[nH]c(Br)c(c56)C[C@H]4N(C)C3)(C(C)C)C(=O)N12 [Bromocryptine mesylate] | 0.742
CCC1(C)CC(=O)NC(=O)C1 [Bemegride] | -0.492
C[C@]12CC[C@H](O)C[C@@H]1CC[C@@H]1[C@@H]2CC[C@]2(C)C(=O)CC[C@@H]12 [Epiandrosterone] | 2.67
N[C@@H]1C[C@H]1c1ccccc1 [Tranylcypromine hydrochloride] | -0.693
CCCCCC[C@H]1C(=O)O[C@H](C)[C@H](NC(=O)c2cccc(NC=O)c2O)C(=O)O[C@@H](C)[C@@H]1OC(=O)CC(C)C [Antimycin A] | -0.804
CC(C)CC(N(C)C)C1(c2ccc(Cl)cc2)CCC1 (configuration not stated) [Sibutramine HCl] | -0.373
CCC(C)C1O[C@]2(C=C[C@@H]1C)C[C@@H]1CC(C/C=C(\C)[C@@H](OC3C[C@H](OC)[C@@H](OC4C[C@H](OC)[C@@H](O)[C@H](C)O4)[C@H](C)O3)[C@@H](C)/C=C/C=C3\COC4[C@H](O)C(C)=CC(C(=O)O1)[C@]34O)O2 (some centres not stated) [Avermectin B1a] | 0.727
CCCC(C)(COC(N)=O)COC(=O)NC(C)C (configuration not stated) [Carisoprodol] | -0.798
CO[C@]12C[C@@H](COC(=O)c3cncc(Br)c3)CN(C)[C@@H]1Cc1cn(C)c3cccc2c13 [Nicergoline] | -0.0724
NC(=O)C[S+]([O-])C(c1ccccc1)c1ccccc1 (configuration not stated) [Modafinil] | -0.382

From the supplement of paper PMC6607015
